Article PMC4336329 (PLoS ONE, 2015)
In all, about 310,000 compounds went through this assay and about 14,000 (4.5%) showed an effect of 50% or more. The effect is printed as a negative number. The sample as a whole holds a higher share of strong results than the screen did.

Target: human ether-à-go-go-related gene (hERG) potassium channel (human, UniProt Q12809)
Assay: primary screen, population patch clamp on CHO cells stably expressing hERG; higher = less effect of the substance
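Further: peak tail current of the secondary pulse compared with the same well before compound.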

human ether-à-go-go-related gene (hERG) potassium channel, sequence (Q12809 whole entry, looked up): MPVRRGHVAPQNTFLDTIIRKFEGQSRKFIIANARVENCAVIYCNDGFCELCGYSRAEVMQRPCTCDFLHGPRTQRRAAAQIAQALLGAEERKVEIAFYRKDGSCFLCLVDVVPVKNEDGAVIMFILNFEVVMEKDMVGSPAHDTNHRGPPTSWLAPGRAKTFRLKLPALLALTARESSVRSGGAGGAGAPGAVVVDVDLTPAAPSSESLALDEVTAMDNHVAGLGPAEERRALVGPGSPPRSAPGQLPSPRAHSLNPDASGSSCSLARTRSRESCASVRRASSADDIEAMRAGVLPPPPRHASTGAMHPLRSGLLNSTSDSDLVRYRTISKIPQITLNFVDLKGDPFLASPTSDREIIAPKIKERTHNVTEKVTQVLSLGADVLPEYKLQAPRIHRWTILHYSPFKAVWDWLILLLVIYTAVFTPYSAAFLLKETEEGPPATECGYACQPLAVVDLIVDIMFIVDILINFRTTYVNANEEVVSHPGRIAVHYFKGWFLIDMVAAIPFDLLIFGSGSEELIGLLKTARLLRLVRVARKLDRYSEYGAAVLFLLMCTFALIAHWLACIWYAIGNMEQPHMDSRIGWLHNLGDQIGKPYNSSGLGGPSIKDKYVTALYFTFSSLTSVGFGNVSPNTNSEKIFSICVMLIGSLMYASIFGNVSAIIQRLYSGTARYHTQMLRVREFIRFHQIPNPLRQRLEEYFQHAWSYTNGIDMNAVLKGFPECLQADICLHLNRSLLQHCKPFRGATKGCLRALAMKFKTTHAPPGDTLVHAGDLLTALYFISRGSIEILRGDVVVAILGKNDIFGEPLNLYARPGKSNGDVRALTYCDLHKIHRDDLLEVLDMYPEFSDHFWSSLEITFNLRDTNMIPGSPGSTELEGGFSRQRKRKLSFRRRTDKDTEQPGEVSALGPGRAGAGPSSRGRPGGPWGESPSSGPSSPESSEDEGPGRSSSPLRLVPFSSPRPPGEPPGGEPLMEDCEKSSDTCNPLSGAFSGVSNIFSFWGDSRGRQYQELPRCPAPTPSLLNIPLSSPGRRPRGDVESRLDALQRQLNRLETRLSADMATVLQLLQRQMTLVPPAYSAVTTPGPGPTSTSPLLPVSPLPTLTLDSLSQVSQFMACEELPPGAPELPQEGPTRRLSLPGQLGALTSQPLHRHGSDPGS

Compound | hERG current change (%, negative = inhibition) at 10uM [%]
O=C(CCc1nc2cccnc2n1Cc1ccccc1)NCCc1ccc(Cl)cc1 | -78.6
COc1cc([N+](=O)[O-])ccc1NC(=O)Cc1ccc(F)cc1 | 0.277
COc1ccc(-c2cc(C(=O)N(C)Cc3cccc(OC)c3OC)c3ccccc3n2)cc1OC | -28.8
O=C(CN1CCN(S(=O)(=O)c2ccc(F)cc2)CC1)Nc1ccc2c(c1)OCO2 | -40.6
COc1ccc(OCC(=O)N2CCN(C(=O)COc3ccccc3)CC2)cc1 | -47.5
CCOc1ccc(C(=O)N2CCN(c3ncccn3)CC2)cc1 | -9.8
COCc1cc(=O)n2[nH]cc(-c3ccccc3)c2n1 | 9.45
C/C(=N/n1cnnc1)c1cccnc1 | -0.855
CC(C)CC(C(=O)N1CCc2ccccc2C1)N1C(=O)c2ccccc2C1=O (stereo not drawn) | -50.3
O=c1c(C=NCCCn2ccnc2)c(-c2ccccc2)[nH]n1-c1nc2ccccc2s1 | -71.4
Cc1cccc(C(CC(=O)N2CCCCC2)c2ccccc2)c1O (stereo not drawn) | -34.2
CCn1nc(C(=O)OCC(=O)NCC(C)C)c2ccccc2c1=O | 0.00988
CC1(C)NC(=O)N(CC(=O)NNC(=O)c2ccccc2F)C1=O | 3.42
CCOC(=O)c1c(C)n(-c2ccccc2)c2ccc(OCCN(C)C)cc12 | -10.6
CCOC(=O)C1C(=O)NC(N2CCN(c3ccccc3)CC2)=NC1c1ccco1 (stereo not drawn) | -5.81
Cc1ccc(Nc2c(-c3ccco3)nc3ccccn23)cc1 | 2.78
O=c1nc2ccccc2c2n1CC(CN1CCN(C(c3ccccc3)c3ccccc3)CC1)N2 (stereo not drawn) | -81.4
CCOC(=O)C1(Cc2ccccc2)CCN(C2Cc3ccccc3C2)CC1 | -66.4
CC1CN(C(=O)CN2C(=O)c3ccccc3C2=O)CC(C)O1 (stereo not drawn) | 6.42
CCOc1cc(C)nc(N2CCN(C3CCCCC3)CC2)n1 | -67.5
O=C(CCn1c(=O)oc2ccccc21)N1CCN(c2ccccc2F)CC1 | -23.8
CC(C)c1ccc(/C=C/C(=O)NCCCN2CCOCC2)cc1 | -39
Cc1ccc(C(=O)c2coc3ccc(O)cc23)cc1 | 23.2

Compound | hERG current change (%, negative = inhibition) at 10uM [%]
COc1ccc(C(=O)Nc2cc([N+](=O)[O-])ccc2N2CCN(C)CC2)cc1 | -30.3
Cc1cccc2c1-c1sc(C(=O)N3CCCCC3)cc1CO2 | -18.6
Cc1c(NC(=O)c2cccs2)c(=O)n(-c2ccccc2)n1C | 3.8
O=C(N1CCCCCC1)N1CCN(S(=O)(=O)c2ccccc2)CC1 | -11.9
CC(C)(C)c1ccc(OCC(=O)NCCN2CCCC2)cc1.Cl | -33.7
CC(C)C(=O)Nc1ncc2c(n1)CC(c1cccs1)CC2=O (stereo not drawn) | -17.3
COc1ccc(-c2cc(=O)c3cc(OC)c(OC)cc3[nH]2)cc1 | -5.83
CCC1CCCCN1CCn1c(=S)[nH]c2cc(OC)c(OC)cc2c1=O (stereo not drawn) | -25.4
COn1c(=O)c(=O)n(OC)c2ccccc21 | -3.45
CCOC(=O)c1c(C)nn(-c2ccc(NC(=O)c3cccs3)cc2)c1C | 16.8
COc1ccc(C(=O)NC2CC2)cc1OC1CCN(C/C=C/c2ccccc2)CC1 | -79.9
CCOC(=O)COc1ccc(S(=O)(=O)NCc2ccco2)cc1 | -1.53
COc1ccc(S(=O)(=O)N2CCC3(CC2)CC(=O)c2ccccc2O3)cc1OC | 11.6
O=C(COc1ccccc1)Nc1ccccc1N1CCCCC1 | 2.27
O=C(CSc1nccn1Cc1ccccc1)Nc1ccccc1 | 12.4
Cc1ccc(/C=N/NC(=O)c2cc(C)oc2C)cc1 | 4.58
O=C(O)CCCC(=O)Nc1cccc(-c2nc3ccccc3[nH]2)c1 | 34.1
CCOc1cc(/C=N/n2cnnc2)ccc1OS(=O)(=O)c1ccc(C)cc1 | -50.5
O=c1c2c3c(sc2n(CCN2CCCCC2)c(=O)n1Cc1ccco1)CCCCC3 | -69.1
O=C(Nc1ccc2ccccc2c1)c1ccccc1O | 24.6
COc1cc([N+](=O)[O-])ccc1NC(=O)CN1CCCC1 | 3.84
O=C(CN1CCN(S(=O)(=O)N2CCOCC2)CC1)Nc1cc(Cl)ccc1Cl | -55.2
